# Screening data (PubChem)
# ID4 SMM: binders of human ID4 protein, primary screen, biochemical, small molecule microarray, single point | DNA-binding protein inhibitor ID-4 (Homo sapiens), P47928 | Flag-ID4 binding, fluorescence F/B | calls only | 31,000 compounds, 1.2% hits | AID 624137, 2012; call rule not given here;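 note: a binder raises fluorescence above local background on the spot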
# Target sequence (P47928 whole entry, looked up): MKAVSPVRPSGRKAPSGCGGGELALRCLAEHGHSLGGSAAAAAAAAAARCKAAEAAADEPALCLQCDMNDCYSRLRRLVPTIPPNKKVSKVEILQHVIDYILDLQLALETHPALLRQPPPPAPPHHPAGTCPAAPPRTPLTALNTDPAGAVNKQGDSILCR
# mut p53 react: mutant p53 pathway re-activators, primary screen, cell-based, SW480, luciferase, single point, HTS; SW480 PUMA-promoter luciferase, p53 mutant reactivation; activation, % at 9.98 µM; 28,000 compounds, 1.5% hits; AID 624151, 2012; in the data active = activation above about 52%
# Numbers stand for hits; - = inactive; ? = inconclusive; . = no result shown; + = active, no number. An excerpt weighted towards active compounds, which were near 2.2% of everything screened.
SMILES,ID4 SMM,mut p53 react
NC(=O)c1c(NC(=O)CSc2ncn[nH]2)sc2c1CCC2,+,-
N#CCCN(CCC#N)C(=O)c1cc(-c2ccccc2)nc2ccccc12,+,-
CCCn1nnc(NC(=O)COc2ccccc2Cl)n1,-,64
Cc1[nH]c2ccccc2c1C(=O)CSc1nc2ccccc2[nH]1,-,62.1
O=C(COc1ccccc1)Nc1ccc([N+](=O)[O-])cc1O,-,-
Cc1cc(CNC(=O)c2cc(-c3ccccc3)nc3ccccc23)nn1C,-,-
Cc1cc(C)c(C)c(OCC(=O)Nc2ccccc2C(N)=O)c1,-,53.1
CN(C)C(=O)C[C@@H]1C[C@@H]2c3cc(NC(=O)Nc4ccc(C(F)(F)F)cc4)ccc3O[C@@H]2[C@@H](CO)O1,.,-
CN1CCC(N(C)Cc2ccc(-c3ccccc3[N+](=O)[O-])o2)CC1,-,-
COCC1CC(c2ccccc2)OC(c2ccc(NC(=O)CCCCCCC(=O)O)cc2)O1 (stereo not given),+,.
Clc1ccc(SCc2csc(-c3ccsc3)n2)cc1,-,61
C[C@H]1CCCCO[C@@H](CN(C)C(=O)Nc2ccc(C(F)(F)F)cc2)[C@@H](C)CN([C@@H](C)CO)C(=O)c2cc(NS(C)(=O)=O)ccc2O1,-,-
COc1ccc(-c2coc3c(OC)c(OC)cc(OC)c3c2=O)cc1,-,.
O=C(O)CCCC(=O)Nc1ccc(Cl)c(Cl)c1,-,-
Cc1cc(C)cc(OCC(=O)Nc2cccc(-c3nc4ccccc4o3)c2)c1,-,-
N#Cc1ccc(NC(=O)c2ccc(Br)o2)cc1,-,63.9
O=C(COc1ccccc1[N+](=O)[O-])Nc1cc2nn(-c3ccccc3)nc2cc1Cl,-,-
CCCN(C)C[C@@H]1Oc2cc(Br)ccc2S(=O)(=O)N([C@H](C)CO)C[C@@H]1C,-,.
C[C@H](CO)N1C[C@H](C)[C@@H](CN(C)C(=O)Nc2ccccc2)Oc2ccc(NC(=O)Cc3ccccc3)cc2CC1=O,-,-
O=c1c2ccccc2ncn1CCCOc1ccccc1[N+](=O)[O-],-,91.8
O=C(O)c1ccc(NS(=O)(=O)c2cccc(C(=O)Nc3ccccc3)c2)cc1,-,-
COc1ccc(CCC(=O)c2ccc(OC)cc2O)cc1,-,58.5
O=C(c1ccc(F)cc1)C1CCN(CCn2c(=O)[nH]c3ccccc3c2=O)CC1,+,.
O=C(COc1cccc2ccccc12)Nc1cc([N+](=O)[O-])ccc1O,-,66.9
O=C(O)c1cccc(S(=O)(=O)NCc2ccco2)c1,-,-
SMILES,ID4 SMM,mut p53 react
C[C@H]1CN([C@@H](C)CO)C(=O)c2cccc(NC(=O)Nc3ccc(C(F)(F)F)cc3)c2O[C@H]1CN(C)CC1CC1,-,-
COc1ccccc1CNC(=O)c1cc2ccccc2oc1=O,-,88
C[C@H]1CN([C@@H](C)CO)C(=O)c2ccccc2-c2ccccc2CO[C@H]1CN(C)C,-,.
C=C[C@@]12COC(=O)C(=C)C1[C@@H](O)[C@H](C(=C)C(=O)OC)[C@@H](OC(=O)C(=C)CO)C2 (stereo not given in full),-,-
O=C(O)CCCCCCC(=O)Nc1ccc(C2OC(CSc3ccncc3)CC(c3ccccc3)O2)cc1 (stereo not given),+,.
COc1ccc(NC(=O)N[C@@H]2CC[C@@H](CC(=O)NCc3ccccn3)O[C@@H]2CO)cc1,-,.
Cn1cnnc1SCC(=O)c1ccc2c(c1)OCCO2,-,-
CCCC[C@H]1OB(O)C[C@H]2C1=C(COc1ccccc1)Cn1c(=O)n(-c3ccccc3)c(=O)n12,+,.
COc1ccc(S(=O)(=O)N(C)CC(=O)Nc2cc([N+](=O)[O-])ccc2C)cc1,-,-
O=S(=O)(N[C@@H]1CCCN(Cc2cccc(OCCO)c2)C1)c1ccc(-c2ccccc2)cc1,-,.
N#CCCCN1C(=O)C(O)(CC(=O)c2ccc(Br)s2)c2ccccc21 (stereo not given),+,-
COc1ccc(NC(=O)c2ccc(OC(=O)CCN3C(=O)c4ccccc4C3=O)cc2)cc1,-,-
OCCCn1c(-c2ccccc2)cn2c3ccccc3nc12,-,-
C[C@H](CO)N1C[C@H](C)[C@H](CN(C)C)OCc2cnnn2CCCC1=O,-,-
C[C@@H]1CCCCO[C@H](CN(C)C(=O)c2ccccc2)[C@H](C)CN([C@@H](C)CO)C(=O)c2cc(NS(=O)(=O)c3ccccc3)ccc2O1,-,-
CC(C)NC(=O)Nc1ccc2c(c1)CC(=O)N([C@H](C)CO)C[C@H](C)[C@H](CN(C)CC1CC1)O2,-,-
COc1ccc2c(=O)c(CC(=O)O)coc2c1,-,.
CCc1ccc(OCC(=O)Nc2ccc3oc(-c4ccccc4)nc3c2)cc1,-,?
CC(=O)OC[C@H]1O[C@@H](Oc2c(-c3ccc(O)cc3)oc3cc(O)cc(O)c3c2=O)[C@H](O)[C@@H](O)[C@@H]1O,-,-
O=S(=O)(N[C@@H]1CCCN(Cc2ccc(OCCO)cc2)C1)c1ccc2ccccc2c1,-,.
NC(=O)CN1CCN(CCN2C(=O)c3cccc4cccc(c34)C2=O)CC1,+,74.5
OCCCn1c(-c2ccc(Cl)cc2)cn2c3ccccc3nc12,+,-
O=C(C[C@H]1C=C[C@H](NS(=O)(=O)c2cccc(F)c2)[C@H](CO)O1)N1CCCCC1,-,.
COc1ccc(N(C(C)C(=O)Nc2ccc(I)cc2)S(C)(=O)=O)cc1 (stereo not given),-,-
Cc1ccc(S(=O)(=O)NCCCO)cc1C(=O)O,+,-
SMILES,ID4 SMM,mut p53 react
OC(CNC1CCCC1)Cn1c2ccc(Cl)cc2c2cc(Cl)ccc21 (stereo not given),-,-
O=C(NC(=S)Nc1ccc(Cl)c(C(=O)O)c1)c1cccc(COc2ccccc2)c1,+,-
Cc1csc(SCC(=O)Nc2ccc3c(c2)OCCO3)n1,-,60.8
CN(Cc1nc(-c2cccc([N+](=O)[O-])c2)no1)S(=O)(=O)c1ccc(Br)cc1,-,-
CCC(=O)N(C)C[C@@H]1Oc2cc(C#CC3CC3)ccc2S(=O)(=O)N([C@@H](C)CO)C[C@H]1C,+,-
C/C=C/c1ccc2c(c1)O[C@@H](CN(C)CC1CCCC1)[C@H](C)CN([C@@H](C)CO)S2(=O)=O,-,-
COc1cccc(-c2ccc3c(c2)O[C@H](CN(C)C(C)=O)[C@@H](C)CN([C@@H](C)CO)S3(=O)=O)c1,.,-
Cc1ccc(NC(=O)C2CC(=O)n3cnnc3N2)cc1 (stereo not given),-,-
CCc1ccc2oc(-c3cccc(NC(=O)COc4ccccc4)c3)nc2c1,-,82.0
C[C@H](CO)N1C[C@H](C)[C@@H](CN(C)S(=O)(=O)c2cccs2)Oc2c(NC(=O)c3ccc(-c4nccs4)cc3)cccc2C1=O,-,-
C[C@H](CO)N1C[C@H](C)[C@@H](CN(C)C)OCCCC[C@H](C)Oc2ccc(NC(=O)Nc3ccccc3)cc2C1=O,-,-
